# Experimental data from PubChem BioAssay (NCI).
# About 83,000 compounds went through this panel and 20% of them were active in at least one assay; those are over-represented in the sample as a whole.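 Negative percent growth values reflect cell death: -40 means 40% of the cells present at the start died, and -100 means all died.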 Unmarked numbers belong to inactive results. Active and inactive are the calls of the source. The calls were made as follows: active = growth percent below 10; inactive = the rest.
# Test system: 786-0 renal
# Assay: NCI-60 one-dose screen, 48 h (100 = growth as untreated, 0 = no growth, -100 = all killed)
# Settings: 10 µM unless noted
row,SMILES,growth
1,COc1ccc(C2CC(c3ccc(OC)c(OC)c3)=NN2C(=O)c2cc(OC)c(OC)c(OC)c2)c(OC)c1 (centres undefined),66.8%
2,CCOC(=O)c1c2c(c(C)n1Cc1ccc(OC)cc1)-c1nc(N)ncc1CC2,98.5%
3,O=C1N(C2CCCCC2)C(=O)N1C1CCCCC1,53.5%
4,O=c1ccn(C2OC(CO)C(O)C2F)c(=O)[nH]1 (centres undefined),99.2%
5,CCCn1cnc2c1c(=O)n(CCCCC(C)=O)c(=O)n2C,104%
6,CCCCc1nc(Cl)c(CO)n1Cc1ccc(-c2ccccc2-c2nn[nH]n2)cc1,106%
7,COc1ccc(C2CC(c3cccc(Nc4ccnc5cc(Cl)ccc45)c3)=NN2C=O)cc1 (centres undefined),34.7%
8,O=c1c(O)cccn1CCCNCCCN(CCCn1cccc(O)c1=O)CCCn1cccc(O)c1=O,107%
9,COc1ccc2nc(-c3ccc(-n4cncc4-c4ccc(OC)c(N)c4)cc3)sc2c1,111%
10,Cc1cc(NC(=O)Nc2cc(Cl)ccc2C)no1,102%
11,O=C1NCN(c2ccccc2)C12CCN(CCCC(c1ccc(F)cc1)c1ccc(F)cc1)CC2,49.2%
12,CCC(O)C(C)(C)C (centres undefined),111%
13,COc1ncc(-c2ccc3nccc(C#CCN4CCN(S(C)(=O)=O)CC4)c3c2)cc1NS(=O)(=O)c1ccc(F)cc1F,-8.36% (active)
14,O=C(Nc1ccc(Cl)cc1)c1cc2c(cc1O)[nH]c1ccccc12,6.54% (active)
15,O=C1c2ccccc2C(=O)c2c1cccc2-n1nnc2ccccc21,106%
16,Cc1nn(-c2ccccc2)c2c1oc(=O)c1cc(Cl)ccc12,100%
17,CCC1=C(c2ccc(OC)cc2)C(C)(C)Oc2c1ccc(O)c2CN1CCCC1,34.2%
18,O=C(NCCc1ccccc1)C1CCC(=O)N1Cc1ccc(Br)cc1 (centres undefined),105%
19,N#Cc1ccc(NC(=O)Nc2ccc(Oc3ccc(NC(=O)Nc4ccc(C#N)cc4)cc3)cc2)cc1,30.3%

row,SMILES,growth
1,COc1ccc2c(c1)C(=O)c1c-2c(OCCN(C)C)nc2cc(OC)ccc12,36.1%
2,O=C(Nc1cccc([N+](=O)[O-])c1)c1cccc(C(=O)Nc2cccc([N+](=O)[O-])c2)c1,73.9%
3,CCCCCCCCCCCCCCCCCC1=NC(C)(C)CN1CCO,-53.6% (active)
4,COc1ccc(OC)c(NC(=O)c2cc3oc4ccccc4c3cc2O)c1,93.1%
5,CN1C(=O)/C(=C/c2nc(-c3cccc(F)c3)n3ccccc23)c2ccccc21,70.7%
6,O=C(CN1CCCCC1)Sc1nnc2sc3ccccc3n12,106%
7,C[C@]12CC[C@@H]3c4ccc(O)c([N+](=O)[O-])c4CC[C@H]3[C@@H]1CC[C@@H]2NS(=O)(=O)c1cccc(Br)c1,42.8%
8,Cc1ccsc1/C=C/C1=NCCCN1C,92.5%
9,CCCCCCCCCCSc1ncnc2nc[nH]c12,71.3%
10,C[n+]1c2ccccc2c(NC2CCNCC2)c2[nH]c3ccccc3c21,58%
11,COc1cccc2c1O/C(=C\c1c([N+](=O)[O-])ncn1C)C2=O,96.1%
12,CC[C@@H]1OC(=O)[C@H](C)[C@@H](O[C@H]2C[C@@](C)(OC)[C@@H](O)[C@H](C)O2)[C@H](C)[C@@H](O[C@@H]2O[C@H](C)C[C@H](N(C)C)[C@H]2O)[C@](C)(O)C[C@@H](C)[C@@H]2N[C@@H](COCCOC)O[C@H]([C@H]2C)[C@]1(C)O,95.8%
13,O=C1C[C@@H]2/C(=C(O)\C=C\c3ccccc3)C(=O)C=C[C@@H]2O1,-46.7% (active)
14,Cc1cc2c(cc1[N+](=O)[O-])NC(CNC(C)C)CC2 (centres undefined),92.9%
15,CCCCN(CCCC)CCCOC(=O)c1ccc(N)cc1,95.4%
16,C=C(C[C@](O)(C(=O)/C=C/c1ccc(Cl)cc1)C(=O)OC)c1ccccc1,84%
17,CCN1C[C@@H](C)n2c(c(O)c3c(=O)n(Cc4ccc(F)c(Cl)c4)nc(C(=O)NC)c32)C1=O,18.4%
18,Cc1nnc(Nc2ccc(NC(=O)Nc3ccc(Cl)cc3)cc2)c2ccccc12,-27.8% (active)

# Test system: COLO 205 colon
# Assay: as above
# Settings: 10 µM unless noted
row,SMILES,growth
1,COc1ccc(C2CC(c3ccc(OC)c(OC)c3)=NN2C(=O)c2cc(OC)c(OC)c(OC)c2)c(OC)c1 (centres undefined),63.9%
2,CCOC(=O)c1c2c(c(C)n1Cc1ccc(OC)cc1)-c1nc(N)ncc1CC2,116%
3,O=C1N(C2CCCCC2)C(=O)N1C1CCCCC1,62%
4,O=c1ccn(C2OC(CO)C(O)C2F)c(=O)[nH]1 (centres undefined),128%
5,CCCn1cnc2c1c(=O)n(CCCCC(C)=O)c(=O)n2C,104%
6,CCCCc1nc(Cl)c(CO)n1Cc1ccc(-c2ccccc2-c2nn[nH]n2)cc1,96.6%
7,COc1ccc(C2CC(c3cccc(Nc4ccnc5cc(Cl)ccc45)c3)=NN2C=O)cc1 (centres undefined),-44.3% (active)
8,O=c1c(O)cccn1CCCNCCCN(CCCn1cccc(O)c1=O)CCCn1cccc(O)c1=O,125%
9,COc1ccc2nc(-c3ccc(-n4cncc4-c4ccc(OC)c(N)c4)cc3)sc2c1,105%
10,Cc1cc(NC(=O)Nc2cc(Cl)ccc2C)no1,143%
11,O=C1NCN(c2ccccc2)C12CCN(CCCC(c1ccc(F)cc1)c1ccc(F)cc1)CC2,27.1%
12,CCC(O)C(C)(C)C (centres undefined),114%
13,COc1ncc(-c2ccc3nccc(C#CCN4CCN(S(C)(=O)=O)CC4)c3c2)cc1NS(=O)(=O)c1ccc(F)cc1F,-55.1% (active)
14,O=C(Nc1ccc(Cl)cc1)c1cc2c(cc1O)[nH]c1ccccc12,87.3%
15,O=C1c2ccccc2C(=O)c2c1cccc2-n1nnc2ccccc21,116%
16,Cc1nn(-c2ccccc2)c2c1oc(=O)c1cc(Cl)ccc12,120%
17,CCC1=C(c2ccc(OC)cc2)C(C)(C)Oc2c1ccc(O)c2CN1CCCC1,77.1%
18,O=C(NCCc1ccccc1)C1CCC(=O)N1Cc1ccc(Br)cc1 (centres undefined),108%
19,N#Cc1ccc(NC(=O)Nc2ccc(Oc3ccc(NC(=O)Nc4ccc(C#N)cc4)cc3)cc2)cc1,-0.221% (active)

row,SMILES,growth
1,COc1ccc2c(c1)C(=O)c1c-2c(OCCN(C)C)nc2cc(OC)ccc12,2.84% (active)
2,O=C(Nc1cccc([N+](=O)[O-])c1)c1cccc(C(=O)Nc2cccc([N+](=O)[O-])c2)c1,120%
3,CCCCCCCCCCCCCCCCCC1=NC(C)(C)CN1CCO,-59.9% (active)
4,COc1ccc(OC)c(NC(=O)c2cc3oc4ccccc4c3cc2O)c1,88.8%
5,CN1C(=O)/C(=C/c2nc(-c3cccc(F)c3)n3ccccc23)c2ccccc21,93%
6,O=C(CN1CCCCC1)Sc1nnc2sc3ccccc3n12,121%
7,C[C@]12CC[C@@H]3c4ccc(O)c([N+](=O)[O-])c4CC[C@H]3[C@@H]1CC[C@@H]2NS(=O)(=O)c1cccc(Br)c1,101%
8,Cc1ccsc1/C=C/C1=NCCCN1C,101%
9,CCCCCCCCCCSc1ncnc2nc[nH]c12,113%
10,C[n+]1c2ccccc2c(NC2CCNCC2)c2[nH]c3ccccc3c21,-1.65% (active)
11,COc1cccc2c1O/C(=C\c1c([N+](=O)[O-])ncn1C)C2=O,109%
12,CC[C@@H]1OC(=O)[C@H](C)[C@@H](O[C@H]2C[C@@](C)(OC)[C@@H](O)[C@H](C)O2)[C@H](C)[C@@H](O[C@@H]2O[C@H](C)C[C@H](N(C)C)[C@H]2O)[C@](C)(O)C[C@@H](C)[C@@H]2N[C@@H](COCCOC)O[C@H]([C@H]2C)[C@]1(C)O,98.7%
13,O=C1C[C@@H]2/C(=C(O)\C=C\c3ccccc3)C(=O)C=C[C@@H]2O1,-73.4% (active)
14,Cc1cc2c(cc1[N+](=O)[O-])NC(CNC(C)C)CC2 (centres undefined),120%
15,CCCCN(CCCC)CCCOC(=O)c1ccc(N)cc1,57.3%
16,C=C(C[C@](O)(C(=O)/C=C/c1ccc(Cl)cc1)C(=O)OC)c1ccccc1,60.4%
17,CCN1C[C@@H](C)n2c(c(O)c3c(=O)n(Cc4ccc(F)c(Cl)c4)nc(C(=O)NC)c32)C1=O,101%
18,Cc1nnc(Nc2ccc(NC(=O)Nc3ccc(Cl)cc3)cc2)c2ccccc12,28.2%
